According to PubChem BioAssay:
For some assays here: Measured potencies and affinities stand elsewhere. Active and inactive are the calls of the source. Unless noted, how the calls were made is not given here.

Columns and labels:
[1] = molecular target: Cell division control protein 42 homolog (Homo sapiens) (UniProt P60953); test: activated mutant Cdc42 GTP-binding inhibitors, dose response, biochemical, multiplex bead flow cytometry, Bodipy-FL-GTP (AID 1333;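 active means fitted half-maximal concentration within the tested dose range, moderate curve steepness, a statistically real signal drop, and little compound fluorescence or tag-binding interference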)
[2] = molecular target: Cell division control protein 42 homolog (Homo sapiens) (UniProt P60953); test: wildtype Cdc42 GTP-binding inhibitors, dose response, biochemical, multiplex bead flow cytometry, Bodipy-FL-GTP (AID 1334;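 active means fitted half-maximal concentration within the tested range, moderate curve steepness, significant signal drop, and little compound fluorescence or bead-linkage interference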); conditions: bead-based flow cytometry, Bodipy-FL-GTP binding to GST-Cdc42; at 100 µM (top of the series) unless noted
[3] = molecular target: GTPase HRas (Homo sapiens) (UniProt P01112); test: inhibitors of GTP binding to wildtype Ras, dose response, biochemical, multiplex bead flow cytometry (AID 1335;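 active means fitted half-maximal concentration within 10 nM to 100 µM, steepness 0.5 to 2, significant signal drop, low assay interference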); conditions: bead-based flow cytometry, Bodipy-GTP binding to GST-Ras; at 100 µM (top of the series) unless noted
[4] = test system: Ras-related protein Rab-7a (dog), GTP binding; test: Rab7 GTP binding inhibitors, potency, dose response, biochemical, wildtype, multiplex bead flow cytometry (AID 1336)
[5] = molecular target: Ras-related C3 botulinum toxin substrate 1 (Homo sapiens) (UniProt P63000); test: wildtype Rac1 GTP binding inhibitors, dose response, biochemical, multiplex bead flow cytometry (AID 1340;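 active means dose curve with midpoint inside tested range, moderate steepness, plateau gap beyond fit error, low compound glow and bead-link interference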); conditions: GST-Rac1 beads, Bodipy-FL-GTP binding; at 100 µM (top of the series) unless noted
[6] = molecular target: GTPase HRas (Homo sapiens) (UniProt P01112); test: activated Ras mutant GTP binding inhibitors, dose response, biochemical, multiplex bead flow cytometry (AID 1341;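 active means dose-response curve with midpoint inside the tested range, moderate steepness, significant amplitude and little compound fluorescence or bead-attachment interference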;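 further: GST-tagged constitutively activated Ras mutant immobilized on beads and multiplexed with other GTPases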)

Chain of Cell division control protein 42 homolog (Homo sapiens) (P60953 whole entry, looked up): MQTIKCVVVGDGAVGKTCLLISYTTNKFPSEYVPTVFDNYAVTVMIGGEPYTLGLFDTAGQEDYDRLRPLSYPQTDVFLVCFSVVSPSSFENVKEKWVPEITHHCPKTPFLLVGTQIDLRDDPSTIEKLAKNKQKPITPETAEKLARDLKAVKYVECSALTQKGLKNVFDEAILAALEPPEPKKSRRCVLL
Chain of GTPase HRas (Homo sapiens) (P01112 whole entry, looked up): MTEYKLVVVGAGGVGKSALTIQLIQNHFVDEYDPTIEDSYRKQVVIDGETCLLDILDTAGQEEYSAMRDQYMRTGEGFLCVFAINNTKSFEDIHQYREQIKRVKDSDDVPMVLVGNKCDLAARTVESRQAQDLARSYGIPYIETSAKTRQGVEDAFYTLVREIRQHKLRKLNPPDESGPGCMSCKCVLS

## COc1ccc(NC(=O)CSc2ccc3nnc(-c4cccnc4)n3n2)c(OC)c1
[1]
  outcome: inactive
[2]
  fluorescence, percent of control (lower = inhibition): 37.4%
[3]
  GTP binding, percent of control: 72.3%
[4]
  outcome: inactive
[5]
  GTP binding signal, raw median fluorescence (lower = inhibition) (MCF (arbitrary fluorescence units)): 165
[6]
  outcome: inactive

## CCc1ccc(NC(=O)c2cc3c(C)nc4ccccc4c3o2)cc1
[1]
  outcome: inactive
[2]
  fluorescence, percent of control (lower = inhibition): 51.4%
[3]
  GTP binding, percent of control: 93.2%
[4]
  outcome: inactive
[5]
  GTP binding signal, raw median fluorescence (lower = inhibition) (MCF (arbitrary fluorescence units)): 261
[6]
  outcome: inactive

## CC(C)Cc1csc(NC(=O)c2ccccc2Cl)c1C(=O)O
[1]
  outcome: inactive
[2]
  fluorescence, percent of control (lower = inhibition): 29.8%
[3]
  GTP binding, percent of control: 74.3%
[4]
  outcome: inactive
[5]
  GTP binding signal, raw median fluorescence (lower = inhibition) (MCF (arbitrary fluorescence units)): 214

## Cc1n[nH]c(=S)c2nn(-c3ccccc3F)c(C)c12
[1]
  outcome: inactive
[2]
  fluorescence, percent of control (lower = inhibition): 48.5%
[3]
  GTP binding, percent of control: 62.5%
[4]
  outcome: inactive
[5]
  GTP binding signal, raw median fluorescence (lower = inhibition) (MCF (arbitrary fluorescence units)): 179
[6]
  outcome: inactive

## CC1(C)Cc2c(sc3c2C2=NCCN2C=N3)CS1
[1]
  outcome: inactive
[2]
  fluorescence, percent of control (lower = inhibition): 38.3%
[3]
  GTP binding, percent of control: 86.3%
[4]
  outcome: inactive
[5]
  GTP binding signal, raw median fluorescence (lower = inhibition) (MCF (arbitrary fluorescence units)): 280
[6]
  outcome: inactive

## COc1cc(/C=N/NC(=O)CCN2CCN(c3ccccc3)CC2)cc(OC)c1OC
[1]
  outcome: inactive
[2]
  fluorescence, percent of control (lower = inhibition): 34.6%
[3]
  GTP binding, percent of control: 77.3%
[4]
  outcome: inactive
[5]
  GTP binding signal, raw median fluorescence (lower = inhibition) (MCF (arbitrary fluorescence units)): 236
[6]
  outcome: inactive

## COc1ccc(C(=O)c2c(O)cc(-c3ccc(OC)cc3)oc2=O)cc1
[1]
  outcome: inactive
[2]
  fluorescence, percent of control (lower = inhibition): 52.9%
[3]
  GTP binding, percent of control: 70.9%
[4]
  outcome: inactive
[5]
  GTP binding signal, raw median fluorescence (lower = inhibition) (MCF (arbitrary fluorescence units)): 249

## O=C(O)c1ccccc1NCc1c(Cl)cccc1Cl
[1]
  outcome: inactive
[2]
  fluorescence, percent of control (lower = inhibition): 59.4%
[3]
  GTP binding, percent of control: 87.4%
[4]
  outcome: inactive
[5]
  GTP binding signal, raw median fluorescence (lower = inhibition) (MCF (arbitrary fluorescence units)): 30.2
[6]
  outcome: inactive

## CCOc1ccc(CCNc2ccc3nnc(-c4ccccc4)n3n2)cc1OCC
[1]
  outcome: inactive
[2]
  fluorescence, percent of control (lower = inhibition): 40.9%
[3]
  GTP binding, percent of control: 54.2%
[4]
  outcome: inactive
[5]
  GTP binding signal, raw median fluorescence (lower = inhibition) (MCF (arbitrary fluorescence units)): 141
[6]
  outcome: inactive

## O=C(OCCN1CCCCC1)c1cc2ccccc2o1
[1]
  outcome: inactive
[2]
  fluorescence, percent of control (lower = inhibition): 34.8%
[3]
  GTP binding, percent of control: 79.9%
[4]
  outcome: inactive
[5]
  GTP binding signal, raw median fluorescence (lower = inhibition) (MCF (arbitrary fluorescence units)): 271
[6]
  outcome: inactive

## Cc1nnc(N2CCOCC2)c2nn(-c3cccc(Cl)c3)c(C)c12
[1]
  outcome: inactive
[2]
  fluorescence, percent of control (lower = inhibition): 204%
[3]
  GTP binding, percent of control: 209%
[4]
  outcome: inactive
[5]
  GTP binding signal, raw median fluorescence (lower = inhibition) (MCF (arbitrary fluorescence units)): 306
[6]
  outcome: inactive

## Cc1cc(C)c2sc(N(CCN(C)C)C(=O)c3cc(Cl)sc3Cl)nc2c1
[1]
  outcome: inactive
[2]
  fluorescence, percent of control (lower = inhibition): 33.6%
[3]
  GTP binding, percent of control: 78.8%
[4]
  outcome: inactive
[5]
  GTP binding signal, raw median fluorescence (lower = inhibition) (MCF (arbitrary fluorescence units)): 283
[6]
  outcome: inactive

## Cc1ccc(OCCn2cc(C(=O)O)c3ccccc32)cc1C
[1]
  outcome: inactive
[2]
  fluorescence, percent of control (lower = inhibition): 60.4%
[3]
  GTP binding, percent of control: 85.4%
[4]
  outcome: inactive
[5]
  GTP binding signal, raw median fluorescence (lower = inhibition) (MCF (arbitrary fluorescence units)): 32.5
[6]
  outcome: inactive

## Cc1nc2ncccn2c1-c1csc(Nc2ccc(O)cc2)n1
[1]
  outcome: inactive
[2]
  fluorescence, percent of control (lower = inhibition): 20.9%
[3]
  GTP binding, percent of control: 46.8%
[4]
  outcome: inactive
[5]
  GTP binding signal, raw median fluorescence (lower = inhibition) (MCF (arbitrary fluorescence units)): 106
[6]
  outcome: inactive

## O=C(O)c1cc(Sc2ccccc2)nc2ccccc12
[1]
  outcome: inactive
[2]
  fluorescence, percent of control (lower = inhibition): 56.6%
[3]
  GTP binding, percent of control: 81.9%
[4]
  outcome: inactive
[5]
  GTP binding signal, raw median fluorescence (lower = inhibition) (MCF (arbitrary fluorescence units)): 30.1
[6]
  outcome: inactive

## O=[N+]([O-])c1cc(Cc2ccccc2)cc(C=Nc2ccc(N3CCOCC3)cc2)c1O
[1]
  outcome: inactive
[2]
  fluorescence, percent of control (lower = inhibition): 45.1%
[3]
  GTP binding, percent of control: 65.5%
[4]
  outcome: inactive
[5]
  GTP binding signal, raw median fluorescence (lower = inhibition) (MCF (arbitrary fluorescence units)): 0
[6]
  outcome: inactive

## COc1ccccc1CCNCc1ccc(C(=O)O)s1
[1]
  outcome: inactive
[2]
  fluorescence, percent of control (lower = inhibition): 63%
[3]
  GTP binding, percent of control: 88.4%
[4]
  outcome: inactive
[5]
  GTP binding signal, raw median fluorescence (lower = inhibition) (MCF (arbitrary fluorescence units)): 34.1
[6]
  outcome: inactive

## C/C=C/c1ccccc1OCc1ccc(C(=O)O)o1
[1]
  outcome: inactive
[2]
  fluorescence, percent of control (lower = inhibition): 180%
[3]
  GTP binding, percent of control: 326%
[4]
  outcome: inactive
[5]
  GTP binding signal, raw median fluorescence (lower = inhibition) (MCF (arbitrary fluorescence units)): 420
[6]
  outcome: inactive

## Cc1[nH]c2ccccc2c1C(=O)CNc1nccs1
[1]
  outcome: inactive
[2]
  fluorescence, percent of control (lower = inhibition): 50.6%
[3]
  GTP binding, percent of control: 58%
[4]
  outcome: inactive
[5]
  GTP binding signal, raw median fluorescence (lower = inhibition) (MCF (arbitrary fluorescence units)): 0
[6]
  outcome: inactive

## Nc1ccc2c(c1)C(=O)C(=O)c1ccccc1-2
[1]
  outcome: inactive
[2]
  fluorescence, percent of control (lower = inhibition): 22.1%
[3]
  GTP binding, percent of control: 57.5%
[4]
  outcome: inactive
[5]
  GTP binding signal, raw median fluorescence (lower = inhibition) (MCF (arbitrary fluorescence units)): 73.8
[6]
  outcome: inactive

## COc1cc(N2CCCC2)c(OC)cc1/C=C(/C#N)c1ccc(Br)cc1
[1]
  outcome: inactive
[2]
  fluorescence, percent of control (lower = inhibition): 104%
[3]
  GTP binding, percent of control: 117%
[4]
  outcome: inactive
[5]
  GTP binding signal, raw median fluorescence (lower = inhibition) (MCF (arbitrary fluorescence units)): 258
[6]
  outcome: inactive

## CCC/C(O)=C1\C(=O)CC(C)(C)CC1=Nc1ccccc1OC
[1]
  outcome: inactive
[2]
  fluorescence, percent of control (lower = inhibition): 41.5%
[3]
  GTP binding, percent of control: 88.8%
[4]
  outcome: inactive
[5]
  GTP binding signal, raw median fluorescence (lower = inhibition) (MCF (arbitrary fluorescence units)): 276
[6]
  outcome: inactive

## Cc1ccc(Nc2cc(C(=O)O)c3ccccc3n2)cc1C
[1]
  outcome: inactive
[2]
  fluorescence, percent of control (lower = inhibition): 60.9%
[3]
  GTP binding, percent of control: 84.7%
[4]
  outcome: inactive
[5]
  GTP binding signal, raw median fluorescence (lower = inhibition) (MCF (arbitrary fluorescence units)): 31.9
[6]
  outcome: inactive

## CN(C)c1ccc([C@@H]2[C@@H]([N+](=O)[O-])[C@H]3C=Cc4ccccc4N3[C@H]2C(=O)c2ccc(Cl)cc2)cc1
[1]
  outcome: inactive
[2]
  fluorescence, percent of control (lower = inhibition): 46.5%
[3]
  GTP binding, percent of control: 60.6%
[4]
  outcome: inactive
[5]
  GTP binding signal, raw median fluorescence (lower = inhibition) (MCF (arbitrary fluorescence units)): 169
[6]
  outcome: inactive

## O=C(O)COc1ccccc1/C=N/NC(=O)c1cc(-c2ccc(F)cc2)nc2ccccc12
[1]
  outcome: inactive
[2]
  fluorescence, percent of control (lower = inhibition): 30.7%
[3]
  GTP binding, percent of control: 80.5%
[4]
  outcome: inactive
[5]
  GTP binding signal, raw median fluorescence (lower = inhibition) (MCF (arbitrary fluorescence units)): 177
[6]
  outcome: inactive

## CCOc1ccc2c(c1)c(N=NC(=N)N)c(O)n2C
[1]
  outcome: inactive
[2]
  fluorescence, percent of control (lower = inhibition): 32.4%
[3]
  GTP binding, percent of control: 70.3%
[4]
  outcome: inactive
[5]
  GTP binding signal, raw median fluorescence (lower = inhibition) (MCF (arbitrary fluorescence units)): 165
[6]
  outcome: inactive

## COc1ccc(-c2noc(CCC(=O)N3CCN(c4cc(C)ccc4C)CC3)n2)cc1
[1]
  outcome: inactive
[2]
  fluorescence, percent of control (lower = inhibition): 25.4%
[3]
  GTP binding, percent of control: 76%
[4]
  outcome: inactive
[5]
  GTP binding signal, raw median fluorescence (lower = inhibition) (MCF (arbitrary fluorescence units)): 195
[6]
  outcome: inactive

## CC(=O)c1c(C)[nH]c(C(=O)N2CCc3ccccc3C2)c1C
[1]
  outcome: inactive
[2]
  fluorescence, percent of control (lower = inhibition): 107%
[3]
  GTP binding, percent of control: 192%
[4]
  outcome: inactive

## Nc1nc2c(c(=O)[nH]1)C(c1cccc3ccccc13)C1=C(N2)c2ccccc2C1=O (stereo unspecified)
[1]
  outcome: inactive
[2]
  fluorescence, percent of control (lower = inhibition): 31%
[3]
  GTP binding, percent of control: 75.5%
[4]
  outcome: inactive
[5]
  GTP binding signal, raw median fluorescence (lower = inhibition) (MCF (arbitrary fluorescence units)): 204
[6]
  outcome: inactive

## Oc1ccc(C2=Nn3c(nnc3-c3ccco3)SC2)cc1O
[1]
  outcome: inactive
[2]
  fluorescence, percent of control (lower = inhibition): 25.1%
[3]
  GTP binding, percent of control: 35.2%
[4]
  outcome: inactive
[5]
  GTP binding signal, raw median fluorescence (lower = inhibition) (MCF (arbitrary fluorescence units)): 0
[6]
  outcome: inactive
